# KDM5B inhibitor: Primary screen for KDM5B Histone Demethylases FDH-coupled qHTS; Lysine-specific demethylase 5B (Homo sapiens), Q9UGL1; 2.6% of 220,000 active; KDM5B demethylase, FDH-coupled NADH fluorescence (FDH is formaldehyde dehydrogenase); Potency, µM (highest dose often 57.7 µM), actives largely listed as inhibitors; active = well fitted inhibition curve with a large enough effect; also: 0% is about no effect; nearly all actives have a fitted effect of over 70% in size
#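 Coupled FDH/NAD⁺ fluorescence readout. KDM5BΔAP 200 nM final; compound titration, 10 min RT preincubation; substrate mix 12.5 µM H3K4me3, 25 µM 2-OG, 50 µM Fe(II), 100 µM ascorbate, 0.25 mM NAD⁺, 0.25 U/mL FDH; ΔRFU over 30 min.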
# * marks the source's active call; other numbers are inactive results; i = inactive. Shown is part of a subset that was picked to be rich in hits. Potency is read from the fitted curve at half-maximal effect.
SMILES,KDM5B inhibitor
COc1ccc(-c2noc([C@@H]3CCCN3C3CCCCC3)n2)cn1,i
COc1ccc(F)cc1S(=O)(=O)N1CCc2nn(CC3CC3)c(=O)n2CC1,i
NC(=O)C1CCN(C(=O)CCCC(=O)N2CCN(C(=O)c3cc4ccccc4[nH]3)CC2)CC1,i
CCc1nn(-c2ccc(OC)cc2)c(Oc2ccccc2F)c1CCC(=O)NC(C)C,i
CC(Oc1ccccc1)C(=O)Nc1ccc(OCc2ccccc2)cc1 (configuration not stated),i
CCn1c(Cn2nnc(-c3ccccc3C)n2)nc2cc(S(=O)(=O)N3CCOCC3)ccc21,i
c1ccc(-c2nc(CC3CCCNC3)no2)cc1 (configuration not stated),i
COc1ccc(-c2nc(CN3CCC(C(=O)NCCc4ccccc4)CC3)c(C)o2)cc1OC,i
CC(C)C1=NOC2(CCCN(C(=O)c3ccc4c(c3)OCO4)C2)C1 (configuration not stated),i
Fc1ccc2cnc(N3CCC(N[C@H]4C[C@@H]5OCC[C@H]45)CC3)nc2c1,25.1µM*
COc1ccc(N2C(=O)CSC23CCN(C(=O)Nc2ccc(C)cc2)CC3)cc1,i
COc1ccc2c(ccn2CC(=O)NCCCCCC(=O)O)c1,i
CCCC(C)NC(=O)c1ccc(CNC(=O)NC(C)C)cc1 (configuration not stated),i
O=C(c1cccs1)N1Cc2[nH]cnc2C[C@H]1c1nc(-c2ccc3ccccc3c2)no1,i
O=C1NC2(CCCN(Cc3ccc(OC(F)(F)F)cc3)C2)COc2ccccc21 (configuration not stated),35.5µM*
Cc1nc(Nc2ccc(NC(=O)c3cccs3)cc2)cc(N2CCCCC2)n1,i
COc1ccc(C2Cn3nnc(-c4noc(-c5ccc(OC)c(F)c5)n4)c3CO2)cc1 (configuration not stated),i
COc1ccc(O)c(C2SCc3cc(C)c(C)cc3CS2)c1,i
CC(C)c1ccc(NC(=O)c2cc3ccccc3oc2=O)cc1,i
Cc1c(C(=O)OCc2ccccc2)sc(=S)n1-c1ccccc1,i
CC(C)c1ccc(C(O)Cn2ccn3nc(-c4ccc(F)cc4)cc3c2=O)cc1 (configuration not stated),25.1µM*
COc1cc(OC)cc(OC(C)C(=O)Nc2cc(Cl)ccc2C)c1 (configuration not stated),i
NC(=O)CN1C(=O)CO[C@H]2CN(Cc3ccc(C(F)(F)F)cc3)C[C@H]21,i
CC(C)Oc1ccc2c(NC(=O)c3ccn(C)n3)nn(CC(F)(F)F)c2c1,i
O=C(NCCNC(=O)c1cc2ccccc2[nH]1)C(=O)Nc1cccc2ccccc12,i
SMILES,KDM5B inhibitor
Cc1ccc(-c2noc([C@@H]3CCCN3C(=O)Cc3ccccc3)n2)cc1,i
O=C(NC1CC(c2cc(N3CCC(O)C3)ncn2)C1)c1ccoc1 (configuration not stated),i
CN(c1ccccc1)c1ccc2nnc(-c3ccccn3)n2n1,i
COc1ccc(-c2ccc3nnc(CNC(=O)c4cccc(OC)c4)n3n2)cc1,28.2µM*
CCN(CC)c1ccc(C(=O)NCc2nnc3ccc(-c4ccc(OC)cc4)nn23)cc1,i
COc1ccc(CN2CCCC2c2cccc(C)c2)cc1O (configuration not stated),i
COc1ccc(OC2CCN(C(C)=O)CC2)c(C(=O)N(C)CC2CCCCO2)c1 (configuration not stated),i
Fc1ccc(N2CCN(c3cnc4ccccc4n3)CC2)cc1,i
O=Cc1c(-c2cc(Cl)ccc2Cl)[nH]c2ccccc12,i
CCOc1ccc(S(=O)(=O)N2CCN(C(C(=O)O)c3c[nH]c4cc(F)ccc34)CC2)cc1 (configuration not stated),i
COCCNC(=O)C1CCCN(c2nc3ncccc3o2)C1 (configuration not stated),28.2µM*
CC(C)c1cnc(-c2cccnc2)[nH]1,i
CCCc1cc(=O)oc2cc(OCC(=O)O)c(Cl)cc12,i
CC(C)CNC(=O)c1ccc2c(c1)C1(CCN(C)C1)CN2CC1CCOCC1 (configuration not stated),35.5µM*
COc1ccc(-c2nc(N)n(C(=O)c3ccc(Cl)cc3)n2)cc1,i
COc1ccc(NC(=O)Cn2c(N3CCc4ccccc4C3)nc(C)cc2=O)cc1OC,i
COCc1ccc2c(c1)c(OC(C)(C)C(=O)NCC(F)(F)F)nn2Cc1cccnc1,i
CS(=O)(=O)Nc1ccc(C2(C(=O)N3CCN(c4ccccn4)CC3)CCCCC2)cc1,22.4µM*
O=C(OCc1cc(-c2ccccc2)no1)c1cc(Cl)c[nH]1,i
CCC(C)(C#N)NC(=O)Cc1cccs1 (configuration not stated),i
COC(=O)[C@@H]1Cc2ncn(Cc3ccc(Cl)cc3)c2CN1S(=O)(=O)Cc1ccccc1,i
CC(=O)N[C@H]1CO[C@H]2[C@@H]1OC[C@@H]2Nc1nccc(-c2cccc(F)c2)n1,35.5µM*
CCCOc1nc2ccccc2nc1N1CCC(C(=O)NCc2ccccc2Cl)CC1,i
CCN1CCN(c2ccc(-c3cccc(N)c3)nn2)CC1,i
O=C(c1cc(-c2ccccc2)nc2ccccc12)N1CCN(c2ncccn2)CC1,i
SMILES,KDM5B inhibitor
COc1ccccc1-c1[nH]nc2ncc(C(=O)NCC3CC3)nc12,31.6µM*
COCC1CN(C)CC12CCN(Cc1ccc(Cl)c(F)c1)CC2 (configuration not stated),i
CC(N)c1ccncc1 (configuration not stated),i
O=C(CSCc1ccccn1)N(Cc1ccsc1)C1CC1,i
O=C(NCc1cccc(Cl)c1)c1ccc(CN2C(=O)NC3(CCOCC3)C2=O)cc1,i
Cc1cc(C)cc(-c2ccc(C(=O)NCCCn3ccnc3C(C)C)cn2)c1,i
COc1ccccc1NC(=O)c1cc2c(N3CCSCC3)nc(C)cn2n1,28.2µM*
CC(NC(=O)C1CCCCC1)c1ccccc1 (configuration not stated),i
COC(=O)N1CCn2cc(C(=O)N3CCOCC3)nc2C1,i
CS(=O)(=O)N1C[C@H]2CCN(C(=O)c3ccc4[nH]ccc4c3)C[C@H]21,i
COc1ccc(-c2noc([C@@H]3CCCN3C(=O)c3ccc(F)c(Cl)c3)n2)cc1,i
CC(C)NC(=O)c1cc(-c2ccc(S(C)(=O)=O)cc2)c2cnn(C)c2n1,89.1µM*
Cc1cc(C(=O)N2CCn3nc(C(C)O)cc3C2)c2ccc(F)cc2n1 (configuration not stated),i
CN1CCN(CCCNC(=O)c2ccc(N3CC4CC(C3)[C@H]3CCCC(=O)N3C4)nc2)CC1 (some centres not stated),i
Cc1cc(C(=O)OCC(=O)c2cccc3ccccc23)c2ccccc2n1,i
CCN(Cc1ccncc1)C(=O)CCC1CCN(S(=O)(=O)c2ccccc2)CC1,i
COCCn1cnc2ccc(N3CCCC3)nc2c1=O,31.6µM*
Cc1oc(-c2ccccc2)nc1CC(=O)NCCN1CCOCC1,i
CC1(C(=O)Nc2ccccc2)CCc2cnc(N3CCOCC3)nc21 (configuration not stated),35.5µM*
Cc1ccccc1-c1[nH]nc2ncc(-c3ccccc3O)nc12,i
COCCN1C(=O)c2ccccc2C(C(=O)NCCc2ccc(F)cc2)C12CCCC2 (configuration not stated),28.2µM*
COc1cc(OC)cc(C(=O)NCC2CCCN(C(=O)CCNC(C)=O)C2)c1 (configuration not stated),i
Cc1cc(S(=O)(=O)N2CCOC23CCN(C(=O)c2cccc(F)c2)CC3)ccc1F,i

# Bioassay records as filed in PubChem BioAssay.
